Hits are enriched below; roughly 5.7% of the tested compounds scored in any of these assays.
AHR act = human AHR activation. 2.5% of 320,000 active. P35869. AHR-responsive luciferase reporter cells, luminescence. activation, % at 5 µM; in the data active = activation above about 47%;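 also: 0% = vehicle wells and 100% = reference agonist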
DAX1 inh-1 = inhibitors of human orphan nuclear receptor DAX1 (NR0B1); HEK293 Gal4-DAX1 luciferase reporter, luminescence; P51843; AID 504766; 0.99% of 340,000 active; inhibition, % at 6.75 µM;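 active = inhibition above the mean over all tested compounds plus 3 SD, cut at about 4.2% in these data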;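 also: 0% = DAX1-transfected cells with DMSO and 100% = empty-vector control cells with DMSO; inhibition shows as a rise in luminescence from relieved DAX1 repression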
hgDAF-12 ag = hgDAF-12 agonism, primary luciferase screen. HEK293 GAL4-hgDAF12 UAS-luciferase reporter, agonist luminescence; normalized to butyrate control. activation, % at 6.8 µM. 1.8% of 370,000 active;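 active = activation above a cutoff set at the mean of all screened compounds plus 3 SD, cut at about 10% in these data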;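 also: 0% = DMSO wells and 100% = sodium butyrate wells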
DAX1 inh-2 = blocks DAX1 repression of SF-1 activated StAR promoter; AID 652010; 1.1% of 370,000 active; HEK293T StAR-luciferase reporter, SF-1/DAX-1 repression relief; inhibition, % at 6.8 µM;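 active = inhibition above the mean over all tested compounds plus 3 SD, cut at about 3.6% in these data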;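 also: 0% = DAX-1 cells with DMSO and 100% = cells lacking DAX-1 with DMSO; higher inhibition means more luminescence from relief of DAX-1 repression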
ssDAF12 agonist = activators of S. stercoralis DAF-12 nuclear receptor; HEK293 ssDAF-12/GRIP1 lit1-tk-luc reporter, luminescence; % of 3 µM dafachronic acid response; activation, % at 6.8 µM; 1% of 370,000 active;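 active = activation above the mean over all tested compounds plus 3 SD, cut at about 0.9% in these data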;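 also: 0% = DMSO-only wells and 100% = 3 µM delta7-dafachronic acid wells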
hcDAF12 agonist = activators of H. contortus DAF-12 nuclear receptor; 1.4% of 370,000 active; HEK293 hcDAF-12 lit1-tk-luc reporter, luminescence; 0% DMSO, 100% Δ7-dafachronic acid; activation, % at 6.8 µM;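 active = activation above the mean of all tested compounds plus 3 SD, cut at about 5.5% in these data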;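 also: 100% = response to 3 µM Δ7-dafachronic acid high control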
hgDAF12 conf = confirmation of H. glycines DAF-12 agonists | shares compounds with hgDAF-12 ag | HEK293 GAL4-hgDAF12 luciferase reporter, agonist mode; percent of butyrate response | activation, % at 6.8 µM | 80% of 3,300 active;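 active = mean activation over triplicate wells above the hit cutoff derived from the earlier primary screen, cut at about 11% in these data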;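 also: 0% = DMSO low control and 100% = 2 mM sodium butyrate high control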
LXR ag 2 = activates human LXR-beta, counter-screen for DAF-12 agonists. activation, % at 6.8 µM. HEK293 Gal4-LXR luciferase reporter, 24 h. 3,300 tested, under 10 active. shares compounds with hgDAF-12 ag;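 active = mean activation of the triplicate above a set limit carried over from the primary screen, none filed active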
Target sequence (P55055 whole entry, looked up, the tested form may be a part): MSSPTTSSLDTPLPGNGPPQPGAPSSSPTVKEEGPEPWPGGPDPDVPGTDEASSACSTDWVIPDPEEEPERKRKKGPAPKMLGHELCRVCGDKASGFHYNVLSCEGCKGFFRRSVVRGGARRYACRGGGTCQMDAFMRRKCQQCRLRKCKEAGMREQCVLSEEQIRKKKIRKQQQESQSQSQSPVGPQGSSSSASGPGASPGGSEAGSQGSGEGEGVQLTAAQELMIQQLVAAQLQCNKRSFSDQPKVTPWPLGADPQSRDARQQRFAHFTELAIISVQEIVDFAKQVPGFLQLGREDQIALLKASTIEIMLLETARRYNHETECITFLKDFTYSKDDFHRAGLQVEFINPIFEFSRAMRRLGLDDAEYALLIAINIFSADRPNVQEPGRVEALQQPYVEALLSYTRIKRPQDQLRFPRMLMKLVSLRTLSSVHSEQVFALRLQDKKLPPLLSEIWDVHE
Starred values were filed as active, the others as inactive.

O=C(Nc1ccccn1)c1ccc(Br)s1 was read as AHR act 17, DAX1 inh-1 0, hgDAF-12 ag 16*, DAX1 inh-2 1, ssDAF12 agonist 1, hcDAF12 agonist 1, hgDAF12 conf 13* and LXR ag 2 1.
For Cc1nc2ccccc2nc(C)c1=NOCc1cccc(F)c1 the results were AHR act 10, DAX1 inh-1 0, hgDAF-12 ag 14*, DAX1 inh-2 3, ssDAF12 agonist 0, hcDAF12 agonist 3, hgDAF12 conf -4 and LXR ag 2 0.
O=C(Nc1cccc([N+](=O)[O-])c1)Nc1ccc2c(c1)OCCO2 was read as AHR act 20, DAX1 inh-1 3, hgDAF-12 ag 13*, DAX1 inh-2 2, ssDAF12 agonist 0, hcDAF12 agonist 4, hgDAF12 conf 17* and LXR ag 2 1.
For FC(F)(F)c1cnc2c(-c3ccccc3)n[nH]c2c1 the results were hgDAF-12 ag 14*, DAX1 inh-2 1, ssDAF12 agonist 0, hcDAF12 agonist 4, hgDAF12 conf 7 and LXR ag 2 0.
For COc1ccc(NC(=O)c2cccc(S(=O)(=O)N3CCOCC3)c2)cc1 the results were AHR act 13, DAX1 inh-1 -1, hgDAF-12 ag 2, DAX1 inh-2 0, ssDAF12 agonist -1 and hcDAF12 agonist 0.
Cc1ccc(S(=O)(=O)Nc2ccccc2[N+](=O)[O-])cc1 was read as hgDAF-12 ag 28*, DAX1 inh-2 -2, ssDAF12 agonist -1, hcDAF12 agonist -1, hgDAF12 conf 1 and LXR ag 2 0.
`COc1cc(NC(=O)CSc2nnc(Cn3nnc4ccccc43)n2C)cc(OC)c1` gave AHR act 7, DAX1 inh-1 -2, hgDAF-12 ag -2, DAX1 inh-2 -1, ssDAF12 agonist -1 and hcDAF12 agonist -2.
For C/C(N)=C(/C#N)C(=O)CSc1nnc(-c2ccccc2Br)o1 the results were AHR act 5, DAX1 inh-1 0, hgDAF-12 ag 14*, DAX1 inh-2 3.8*, ssDAF12 agonist 0, hcDAF12 agonist 3, hgDAF12 conf 17* and LXR ag 2 1.
Screening Cn1c(N)c(C(=O)Nc2ccc3ccccc3c2)sc1=S returned AHR act 93*, DAX1 inh-1 3, hgDAF-12 ag 15*, DAX1 inh-2 2, ssDAF12 agonist -1, hcDAF12 agonist 3, hgDAF12 conf 13* and LXR ag 2 1.
`CN1CCN(C(=O)c2ccc(CS(=O)Cc3ccc(Cl)cc3)o2)CC1` (configuration not stated) gave AHR act -1, DAX1 inh-1 1, hgDAF-12 ag 0, DAX1 inh-2 0, ssDAF12 agonist -1 and hcDAF12 agonist 1.
NC(=O)N/N=C/c1sc(=O)n(-c2ccccc2)c1Cl was read as AHR act 6, DAX1 inh-1 1, hgDAF-12 ag 0, DAX1 inh-2 -1, ssDAF12 agonist 0 and hcDAF12 agonist 2.
`O=C(/C=N/O)Nc1cccnc1` gave AHR act 1, DAX1 inh-1 1, hgDAF-12 ag -1, DAX1 inh-2 0, ssDAF12 agonist -1 and hcDAF12 agonist -2.
`N/C(=N\NC(=O)c1cccc(F)c1)c1cc2ccccc2oc1=O` gave AHR act 3, DAX1 inh-1 -2, hgDAF-12 ag 6, DAX1 inh-2 1, ssDAF12 agonist 0 and hcDAF12 agonist 4.
For CCc1c(C)nc(N2CCN(c3ccccc3)CC2)[nH]c1=O the results were AHR act -7, DAX1 inh-1 -1, hgDAF-12 ag 2, DAX1 inh-2 0, ssDAF12 agonist 0 and hcDAF12 agonist -2.
`N#C/C(=C(/O)c1ccco1)c1nc2ccccc2[nH]1` gave AHR act 24, DAX1 inh-1 5.0*, hgDAF-12 ag 22*, DAX1 inh-2 3.9*, ssDAF12 agonist 1.2*, hcDAF12 agonist 1, hgDAF12 conf 23* and LXR ag 2 0.
`COc1ccc(COc2ccc3ccc(=O)oc3c2)cc1` gave AHR act -2, DAX1 inh-1 1, hgDAF-12 ag 20*, DAX1 inh-2 1, ssDAF12 agonist 0, hcDAF12 agonist 3, hgDAF12 conf 14* and LXR ag 2 1.
For Fc1ccc(Nc2nc3ccccc3s2)cc1 the results were AHR act 7, DAX1 inh-1 3, hgDAF-12 ag 26*, DAX1 inh-2 3, ssDAF12 agonist 0, hcDAF12 agonist 5, hgDAF12 conf 12* and LXR ag 2 0.
`COC(=O)c1ccc(S(=O)(=O)NCc2ccc(S(N)(=O)=O)cc2)n1C` gave AHR act 0, DAX1 inh-1 0, hgDAF-12 ag -3, DAX1 inh-2 -1, ssDAF12 agonist -1 and hcDAF12 agonist -2.
For Cc1cc(NC(=O)C2COc3ccccc3O2)no1 (configuration not stated) the results were AHR act -2, DAX1 inh-1 2, hgDAF-12 ag 19*, DAX1 inh-2 1, ssDAF12 agonist -1, hcDAF12 agonist 4, hgDAF12 conf 5 and LXR ag 2 0.
Screening COc1ccccc1C(C(C(=O)c1ccccc1)N1CCOCC1)N1CCOCC1 (configuration not stated) returned DAX1 inh-1 0, hgDAF-12 ag 14*, DAX1 inh-2 0, ssDAF12 agonist 0, hcDAF12 agonist 2, hgDAF12 conf 0 and LXR ag 2 0.
Cc1occc1C(=O)N(C)CC1CCCN(CCc2ccc(Cl)cc2)C1 (configuration not stated) was read as DAX1 inh-1 1, hgDAF-12 ag -1, DAX1 inh-2 0, ssDAF12 agonist -2 and hcDAF12 agonist -1.
For Cc1ccc(NC(=O)NCC2CC2(Cl)Cl)cc1 (configuration not stated) the results were AHR act 8, DAX1 inh-1 2, hgDAF-12 ag 13*, DAX1 inh-2 2, ssDAF12 agonist 0, hcDAF12 agonist 4, hgDAF12 conf 10 and LXR ag 2 0.
`c1ccn2cc(CSc3nnc4ccccn34)nc2c1` gave AHR act 8, DAX1 inh-1 3, hgDAF-12 ag 14*, DAX1 inh-2 3.8*, ssDAF12 agonist 1.1*, hcDAF12 agonist 4, hgDAF12 conf 14* and LXR ag 2 1.
COc1ccc(/C=C2\CCCC3C2=NN(C(=O)CSc2ncn[nH]2)C3c2ccc(OC)cc2)cc1 (configuration not stated) was read as AHR act 1, DAX1 inh-1 -2, hgDAF-12 ag 2, DAX1 inh-2 0, ssDAF12 agonist -2 and hcDAF12 agonist 0.

From PubChem
